Reference: PubChem BioAssay (NCI)
About 83,000 compounds went through this panel and 20% of them were active in at least one assay; those are over-represented in the sample as a whole.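 Cells were grown in 96-well plates and exposed to the test compound at a single concentration for 48 hours; results are reported as percent growth, with values below 10 considered active.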 A number with no mark means an inactive call. The source made the active and inactive calls.

Experiments:
Assay in all cases: NCI-60 one-dose screen, 48 h (100 = growth as untreated, 0 = no growth, -100 = all killed)
Settings in all cases: 10 µM unless noted
[1] = tested on: K-562 leukemia
[2] = tested on: MALME-3M melanoma
[3] = tested on: MDA-MB-231 breast
[4] = tested on: RXF 393 renal
[5] = tested on: SF-268 CNS
[6] = tested on: SF-295 CNS
[7] = tested on: SF-539 CNS
[8] = tested on: UACC-257 melanoma
[9] = tested on: M14 melanoma
[10] = tested on: HCT-15 colon
[11] = tested on: HT29 colon
[12] = tested on: SNB-75 CNS
[13] = tested on: SNB-19 CNS
[14] = tested on: U251 CNS
[15] = tested on: PC-3 prostate
[16] = tested on: SK-MEL-5 melanoma
[17] = tested on: UACC-62 melanoma
[18] = tested on: SK-MEL-28 melanoma
[19] = tested on: SK-MEL-2 melanoma

SMILES	growth [1]	growth [2]	growth [3]	growth [4]	growth [5]	growth [6]	growth [7]	growth [8]	growth [9]	growth [10]	growth [11]	growth [12]	growth [13]	growth [14]	growth [15]	growth [16]	growth [17]	growth [18]	growth [19]
COc1cc(/C=C/C(=O)c2ccc(Cl)cc2)ccc1Oc1nc(NCCO)nc(N2CCOCC2)n1	35.9%	93.5%	104%	97.8%	97.6%	101%	95.9%	114%	98.7%	98.2%	111%	97.8%	99.3%	94%	95.3%	99.7%	93.9%	108%	99.7%
COc1ccc(/C=C2\SC(=Nc3cc(C)on3)NC2=O)cc1	100%	95.9%	106%	102%	104%	95.2%	99.3%	96.7%	92.2%	99.3%	108%	97%	96.4%	109%	96.7%	99.3%	95.1%	106%	115%
CC(O)C(NC(=O)C1CCCN1C(=O)CNC(=O)C1CC(=O)NCC(=O)NC(Cc2c[nH]c3ccccc23)C(=O)NC(Cc2ccc(O)cc2)C(=O)NCC(=O)NC(CO)C(=O)NC(CCC(N)=O)C(=O)NC(Cc2c[nH]c3ccccc23)C(=O)N1)C(=O)NCC(=O)NC(CCC(N)=O)C(=O)NC(CCCNC(=N)N)C(=O)NC(CC(=O)O)C(=O)O (centres undefined)	94.9%	95.5%	98.6%	116%	103%	102%	96%	102%	91.1%	99.5%	106%	92.4%	96.6%	106%	76.7%	101%	94.9%	99.6%	116%
Cc1cc2nc3c4cc(Cl)ccc4n(CC(=O)NCCN(C)C)c3nc2cc1C	-32.9% (active)	-66.9% (active)	53.2%	61.1%	83%	93.5%	21.8%	105%	-88.7% (active)	-7.4% (active)	-75.5% (active)	64.1%	81.5%	-38% (active)	60.8%	89.8%	79.4%	-88.6% (active)	112%
COC(=O)C1CN(S(=O)(=O)/N=C2\NC(=O)NC2=C(Cl)Cl)C1	101%	104%	106%	123%	103%	104%	101%	101%	101%	107%	111%	113%	100%	105%	99.3%	100%	95.7%	112%	108%
NS(=O)(=O)c1cccc(Nc2nc(SCC(=O)c3ccc([N+](=O)[O-])cc3)nc3ccccc23)c1	19.7%	58.6%	55.6%	57%	54.5%	36.8%	52.2%	88.9%	38.5%	34.5%	71.2%	45.9%	73.7%	52.2%	24.2%	7.52% (active)	-12.7% (active)	60.3%	13.2%
COC(=O)c1ccc(NC(=S)N2CCc3ccc([N+](=O)[O-])cc3C2)cc1O	110%	95.4%	94.5%	110%	103%	102%	103%	109%	102%	99.7%	109%	112%	97.6%	111%	98.7%	100%	99.2%	106%	122%
O=C(N/N=C/c1ccc(Cl)s1)c1[nH]c2ccc(Br)cc2c1-c1ccccc1	6.77% (active)	53.4%	1.52% (active)	71.7%	42.1%	15.5%	3.35% (active)	52%	5.47% (active)	15.6%	3.1% (active)	28.1%	33.2%	16.5%	30.2%	-23% (active)	41.4%	61.6%	13.1%
O=C(N/N=C/c1cccs1)c1[nH]c2ccc(Br)cc2c1-c1ccccc1	4.72% (active)	58.2%	5.46% (active)	62.8%	35.3%	15.9%	2.22% (active)	61.2%	1.81% (active)	9.74% (active)	-23.3% (active)	31.4%	32.3%	19.1%	26.1%	-36.7% (active)	43%	60.7%	20.3%
O=C(Oc1ccc2ccc(=O)oc2c1)c1ccc(Cl)cc1	115%	102%	103%	116%	106%	101%	101%	106%	107%	97.9%	115%	112%	93.2%	106%	103%	101%	97.3%	109%	113%
CC(=NNc1ncnc2ccccc12)c1ccc(S(C)(=O)=O)cc1	96.9%	98.3%	93%	114%	108%	97.1%	97.6%	108%	92.5%	96.5%	112%	103%	97.6%	117%	87.9%	101%	96.1%	113%	112%
COc1ccc(-n2c(SCC(=O)Nc3ccc(-c4nc5ccccc5[nH]4)cc3)nc3ccccc3c2=O)cc1	5.98% (active)	-57.3% (active)	29%	-39.1% (active)	42.6%	16.2%	-77.3% (active)	45.3%	-26.7% (active)	-11% (active)	-5.71% (active)	62.8%	20.9%	-83.4% (active)	6.41% (active)	-7.57% (active)	-18.3% (active)	-64% (active)	97.7%
C#Cc1nc(C2=C(C)C(O)CC2)cs1 (centres undefined)	114%	109%	112%	95.6%	108%	113%	108%	102%	101%	98.9%	118%	96.1%	104%	104%	97.7%	101%	94.2%	105%	117%
Nc1nc(N)c2c(n1)NC(c1ccc(C(F)(F)F)cc1)CC(c1ccc(Nc3nc(NCCO)nc(Nc4ccc(Cl)cc4)n3)cc1)=N2 (centres undefined)	1.08% (active)	-79% (active)	-59.4% (active)	-78.8% (active)	-29.4% (active)	-79.5% (active)	-86.2% (active)	74.1%	-86.9% (active)	-54.4% (active)	-66.6% (active)	35.4%	-79.1% (active)	-22.3% (active)	-31.5% (active)	-92.8% (active)	-41.5% (active)	-94.6% (active)	-80.3% (active)
COc1ccc(C(=O)/C=C/c2ccc(Oc3nc(NCCO)nc(N4CCOCC4)n3)c(OC)c2)cc1	6.9% (active)	84.7%	85.3%	108%	85.5%	104%	82.5%	89.9%	86.8%	36.2%	35%	89.6%	69.3%	43.1%	80%	95.2%	70.3%	97.3%	101%
COC(=O)C(C)NS(=O)(=O)/N=C1\NC(=O)NC1=C(Cl)Cl (centres undefined)	104%	99%	106%	124%	98.2%	103%	95.7%	99.7%	94.7%	102%	115%	98.8%	100%	106%	92.9%	99.1%	91.9%	99.4%	110%
